In the supplement of paper PMC9433436:
± gives the standard deviation of the averaged measurements. In all, about 4,100 sequences were measured (“relative kcat/Km (krel) vs genomic leader AAAGAU”: median about 1.7, highest 2% from about 6.5 on). Shown is part of a subset that was picked to be rich in the highest values.

Target: T1, E. coli RNase P holoenzyme (M1 P RNA + rnpA protein) (UniProt P0A7Y8)
T1 sequence: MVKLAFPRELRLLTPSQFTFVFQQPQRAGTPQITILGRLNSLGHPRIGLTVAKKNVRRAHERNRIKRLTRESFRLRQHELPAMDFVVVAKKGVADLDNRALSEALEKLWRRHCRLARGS
Test: relative kcat/Km (krel) vs genomic leader AAAGAU (relative (reference leader = 1)); higher = faster RNase P cleavage
Experimental: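 HTS-Kin: a pool of ptRNA-Met (21C construct) with all 4096 combinations of 5' leader nucleotides N(-6) to N(-1) was processed in vitro by E. coli RNase P (P RNA + rnpA/C5 protein) under multiple-turnover conditions at 37 C, pH 8, 17.5 mM MgCl2. Residual substrate was Illumina-sequenced at several fractions reacted, and relative kcat/Km (krel) was computed by internal competition kinetics, calibrated to the genomic leader (AAAGAU = 1). The listed hexamer is the varied N(-6)..N(-1) leader (DNA letters), and it sits between a fixed 5' stem-loop flank (GCAUGCACGAAAGUGCGUGCUAUGAA) and the mature tRNA-Met starting GGCUACGUAGCUCAGUUGG. Two technical replicates are averaged.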

[1] = fraction of substrate reacted: ~9-10% (9.79% repeat 1, 9.1% repeat 2)
[2] = fraction of substrate reacted: ~13-16% (15.68% repeat 1, 13.17% repeat 2)
[3] = fraction of substrate reacted: ~26-29% (28.66% repeat 1, 26.4% repeat 2)

Sequence	relative kcat/Km [1]	relative kcat/Km [2]	relative kcat/Km [3]
CGATAT	3.51 ± 0.4	5.17 ± 2.6	6.68 ± 3
AACTAT	3.41 ± 0.78	4.44 ± 0.83	6.43 ± 3.1
GGTCTT		1.32 ± 0.41	1.72 ± 0.37
GGCCGC	1.55 ± 0.064	1.97 ± 0.17	3.73 ± 0.94
TGTAGG		0.426 ± 0.27	1.61 ± 0.48
ATAGGT			2.15 ± 1.4
CACGAA	4.26 ± 1.8	6 ± 1.6	7.87 ± 2.6
GACTCA	3.33 ± 1.5	4.56 ± 0.1	5.69 ± 2.1
CCCTTG			1.42 ± 0.67
CATCAA	2.69 ± 0.095	3.35 ± 0.32	4.59 ± 1.9
ATGAGA	0.619 ± 0.34	0.964 ± 0.71	2.28 ± 0.37
AAACGA	2.12 ± 0.92	1.89 ± 0.67	2.21 ± 0.41
AATCAT	3.17 ± 2	2.88 ± 0.24	4.38 ± 1.7
GTGTCG			0.804 ± 0.49
GCGAAA	2.4 ± 0.62	1.36 ± 0.072	2.16 ± 0.076
TTTGGG			1.56 ± 1.5
GCCATT	1.91 ± 0.79	2.36 ± 0.9	4.74 ± 1.7
AGTCGG		0.482 ± 0.36	1.03 ± 0.14
GTCGAA	4.23 ± 1.8	5.6 ± 0.65	8.71 ± 2.8
TTCGCC	4.66 ± 1.2	6.09 ± 1.6	9.48 ± 3.8
GACTAG	1.77 ± 1.4	2.58 ± 0.6	4.67 ± 1.3
CTTAGA	3.03 ± 0.85	3.18 ± 0.44	4.79 ± 1.7
TGTCAC	3.25 ± 2.2	4.8 ± 0.85	7.18 ± 3
AGAGGG			0.989 ± 0.85
GACTCG	1.8 ± 1.4	1.87 ± 0.13	3.21 ± 0.58
CGCATG			1.43 ± 0.34

Sequence	relative kcat/Km [1]	relative kcat/Km [2]	relative kcat/Km [3]
TGTCGC	1.87 ± 0.089	2.92 ± 1.1	5.09 ± 2.2
TCGGTG	0.643 ± 0.43		0.367 ± 0.27
TATACC	1.83 ± 0.44	2.35 ± 0.29	2.84 ± 1.4
TAACAG		1.33 ± 0.61	2.19 ± 0.52
ATTCTA	2.57 ± 2.1	2.17 ± 0.23	2.44 ± 0.73
AGTTTT	2.68 ± 0.23	3.38 ± 0.73	5.01 ± 1.8
AGTCTT	3.48 ± 0.67	3.72 ± 0.46	5 ± 2.2
TTCGTG		0.287 ± 0.27	2.01 ± 0.17
CAGTGA	1.48 ± 0.7	2.14 ± 0.58	3.05 ± 0.86
CGCCAA	2.95 ± 0.91	3.15 ± 0.75	5.09 ± 1.8
CGTCGC	2.49 ± 0.74	3.77 ± 0.95	4.81 ± 1.1
GCGGCA		0.64 ± 0.26	
TACAAT	2.84 ± 0.75	4.74 ± 0.94	7.14 ± 3.4
ATGTCA	1.69 ± 0.74	1.97 ± 0.16	2.71 ± 1
ACATCG	1.31 ± 1.1		1.61 ± 0.095
TTCCGA	4.31 ± 1.2	6.28 ± 2	9.5 ± 4.6
CTCTTG	2.31 ± 1.9	1.64 ± 0.35	3.11 ± 0.5
GTCTAG	3.54 ± 2.5	3.25 ± 0.17	5.81 ± 1.6
AACTTC	3.37 ± 1.2	3.49 ± 0.17	4.33 ± 1.5
GGAAAC	1.99 ± 1.4	1.61 ± 1.1	2.23 ± 0.17
GACCAC	2.53 ± 1.4	3.51 ± 0.65	5.22 ± 1.2
CAGTAC	3.68 ± 1.6	4.92 ± 0.95	6.37 ± 2.2
AATGCC	2.38 ± 1.7	1.43 ± 0.1	1.48 ± 0.22
AACGCA	2.99 ± 1.6	3.18 ± 0.58	4.32 ± 1.4
TCTCGA	3.05 ± 0.36	3.16 ± 0.42	4.89 ± 2
AACAAT	1.84 ± 0.24	3.26 ± 0.41	4.49 ± 1.9

Sequence	relative kcat/Km [1]	relative kcat/Km [2]	relative kcat/Km [3]
TAAGCC	2.57 ± 0.66	2.16 ± 0.87	1.67 ± 0.62
CGCAAT	1.86 ± 0.36	2.82 ± 1.1	4.14 ± 1.8
GGCGCC	2.72 ± 2.1	2.21 ± 0.42	3.06 ± 0.78
GCGTAC	2.64 ± 0.68	1.98 ± 0.25	3.77 ± 1.5
TCGGAA	1.2 ± 1.2	1.23 ± 0.93	1.33 ± 0.09
GACAGA	3.09 ± 0.71	4.59 ± 1.2	6.53 ± 2.4
GCGTCC	1.32 ± 0.099	1.73 ± 0.52	2.64 ± 0.41
CACGGA			0.766 ± 0.63
TGGACC	0.825 ± 0.51	0.618 ± 0.3	0.551 ± 0.0088
AAGGGT			0.872 ± 0.84
ACAGTT	1.6 ± 1.2	1.27 ± 0.62	1.3 ± 0.82
GCCAAT	3.15 ± 0.068	2.75 ± 1.7	4.52 ± 2.3
TACACA	3.05 ± 1.1	3.7 ± 0.067	5.53 ± 2.6
TGCCAA	3.18 ± 1.1	2.55 ± 0.62	4.09 ± 1
ATCGGA	0.168 ± 0.15	0.728 ± 0.66	1.28 ± 1.1
CTCCAA	4.23 ± 2.1	4.62 ± 0.048	6.98 ± 2.8
GAATAT	2.99 ± 0.33	4.3 ± 0.79	6.29 ± 3.4
ACTGGA	0.346 ± 0.015		
CACAGC	3.88 ± 1.2	4.31 ± 1.1	5.98 ± 2.7
CTTCTT	2.75 ± 1.4	3.05 ± 0.55	3.45 ± 0.96
GTATGG		0.253 ± 0.21	1.01 ± 0.7
AACCGC	3.24 ± 0.86	3.02 ± 0.23	4.02 ± 0.71
GACAAC	3.9 ± 0.94	3.84 ± 1.1	6.93 ± 3.1
GTCTTG	2.05 ± 1.9	1.96 ± 0.21	3.58 ± 0.69
TACATT	3.85 ± 1.4	5.11 ± 0.79	7.56 ± 3.7
AACACT	1.88 ± 1.1	2.41 ± 0.39	3.76 ± 0.87

Sequence	relative kcat/Km [1]	relative kcat/Km [2]	relative kcat/Km [3]
GGCAAA	2.21 ± 1	3.13 ± 0.17	3.46 ± 0.93
AGAAAG	1.38 ± 1.3	1.14 ± 0.7	2.2 ± 0.47
GTTTAC	3.75 ± 0.76	4.65 ± 0.88	7.14 ± 3
GATTGG			0.409 ± 0.2
CTTAAG	1.2 ± 0.59	1.63 ± 0.79	2.28 ± 0.23
TCCAAG	2.34 ± 1.2	1.77 ± 1.2	4.8 ± 1.6
TATAAT	3.05 ± 0.91	3.72 ± 0.38	5.41 ± 2.8
ATTACA	2.55 ± 1.5	2.08 ± 0.14	2.94 ± 1.2
GACGCG		0.59 ± 0.14	2.38 ± 0.093
GGGTTC	0.445 ± 0.035	0.916 ± 0.37	0.82 ± 0.16
GCCTAC	3.67 ± 1.2	4.5 ± 0.39	6.1 ± 2.4
GTCAGA	3.33 ± 0.28	5.57 ± 1.1	9.06 ± 3.4
CGGTCC			0.889 ± 0.14
TTTTAT	4.55 ± 1.4	5.6 ± 0.89	8.5 ± 3.9
TCTCAC	3.41 ± 1.3	4.45 ± 1.3	6.16 ± 2.3
GGATCA	0.973 ± 0.2	1.04 ± 0.42	1.53 ± 0.71
CCCCAT	1.7 ± 1.5	3.312 ± 0.011	4.95 ± 1.3
GATGAG			0.577 ± 0.44
ATCTCC	3.67 ± 0.85	4.83 ± 1.4	6.39 ± 2.9
TTCGTC	3.53 ± 1.4	4.55 ± 1	6.81 ± 3.2
CATTAG	2.22 ± 1.2	2.26 ± 0.59	4.08 ± 1.1
TATCAC	4.08 ± 2.5	4.88 ± 0.12	7.11 ± 2.8
AATTAT	3.11 ± 0.81	4.75 ± 0.82	5.76 ± 2.3
